# Screens: PubChem, National Center for Advancing Translational Sciences (NCATS)
# KinaseGlo FLuc = Kinase-Glo luciferase inhibition (counter-screen) | Potency, µM (doses to about 38.3 µM), for the others: at the top dose activity change, negative = inhibition, most hits filed as inhibitors | Kinase-Glo luciferase, ATP luminescence, 8 min | Q27757 | 200,000 tested, 0.28% active; active means well fitted inhibition curve with a large enough effect; inconclusive means small, poorly fitted or top-dose-only effect; further: potency means the concentration at half of the fitted maximal effect; nearly all actives have a fitted effect of over 60% in size
#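 Recombinant Kinase-Glo luciferase, 10 uM ATP (linear range), luciferin; imidazole pH 7.2 / KCl / MgCl2 / Tween / BSA buffer; 8 min RT; luminescence.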
# ALDH1A1 inh = blocks purified human ALDH1A1 activity | Purified ALDH1A1, NADH fluorescence, propionaldehyde substrate | Potency, µM (series often up to 75.3 µM), inactives show at the top dose activity, negative = inhibition, actives largely listed as inhibitors | AID 1030 | 220,000 tested, 7.3% active | P00352;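 further: potency means the concentration at half of the fitted maximal effect; plate controls were no enzyme wells and a reference inhibitor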
# Target sequence (P00352 whole entry, looked up): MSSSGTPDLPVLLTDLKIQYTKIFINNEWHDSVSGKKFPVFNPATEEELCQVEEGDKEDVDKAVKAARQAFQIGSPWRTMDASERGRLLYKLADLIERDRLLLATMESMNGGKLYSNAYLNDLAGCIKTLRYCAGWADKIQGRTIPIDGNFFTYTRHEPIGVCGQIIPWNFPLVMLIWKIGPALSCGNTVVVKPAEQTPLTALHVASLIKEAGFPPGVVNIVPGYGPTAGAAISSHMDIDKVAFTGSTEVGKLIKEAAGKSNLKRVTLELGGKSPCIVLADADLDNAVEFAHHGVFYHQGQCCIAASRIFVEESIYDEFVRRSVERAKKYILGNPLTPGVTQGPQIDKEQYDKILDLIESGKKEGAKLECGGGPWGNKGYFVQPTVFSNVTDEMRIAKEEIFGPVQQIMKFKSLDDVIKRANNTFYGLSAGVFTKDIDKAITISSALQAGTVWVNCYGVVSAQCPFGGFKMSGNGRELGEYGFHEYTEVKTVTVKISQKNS
# LMNA splice mod = changes lamin A minigene splicing in HeLa cells | HeLa LMNA splicing GFP/RFP minigene ratio, 48 h | Potency, µM (top dose mostly 46.1 µM), for inactives: top-dose ratio change, negative = inhibition, hits mostly inhibitors | 200,000 tested, 0.01% active | AID 1487; active means well fitted inhibition curve with a large enough effect in the signal ratio, with a control signal flat, not every such curve was filed as active; inconclusive means small, poorly fitted or top-dose-only effect, or effect the other way, or a change in a side signal; the % refers to the signal ratio; further: potency means the concentration at half of the fitted maximal effect
#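 S3 HeLa stable clones carrying a lamin A-EGFP splicing minigene plus DsRed2 were seeded at 600 cells/well in Opti-MEM with 2% FBS, pin-dosed and incubated 48 h at 37°C. Acumen cytometry (488 nm) gave the GFP/RFP total-intensity ratio.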
# IMPase cell inh = membrane-permeable compound that blocks inositol monophosphatase | P97697 | CHO-M1 cells, IP1 accumulation, HTRF TR-FRET ratio | inhibition (IP1 accumulation), % at 46.1 µM | 120,000 tested, under 10 active | AID 901; active means well fitted curve in the direction sought with a large enough effect in the signal ratio, not every such curve was filed as active; inconclusive means small, poorly fitted or top-dose-only effect, or a change in a side signal; inactive means no such curve, though single readings can be large or run the other way; the % refers to the signal ratio;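 further: cells stimulated with carbachol in lithium chloride buffer; plate controls were DMSO basal wells for no effect and reference inhibitor wells for full effect; higher means more IMPase inhibition seen as more IP1 and lower FRET ratio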
#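 Seeded CHO-M1 cells were dosed with compound at up to 46 uM, stimulated with carbachol for 30 min, then lysed in IP-One detection reagents. Higher IP1 lowers the TR-FRET signal.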
# PNC assembly inh = perinucleolar compartment assembly inhibition | AID 2417 | PC3M PTB-GFP, PNC prevalence imaging, 16 h; stronger effect = lower value | 140,000 tested, 3.1% active | activity change (PNC), negative = inhibition, % at 10 µM;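 active means readout at or below -70, meaning at least 70% loss of cells showing the perinucleolar compartment, a nuclear body marking cancer cells; inconclusive means readout between -30 and a set limit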;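 further: plate controls were DMSO wells for no effect and camptothecin positive control wells for full effect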
#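 Compounds are pinned in duplicate onto adhered PC3M cells stably expressing GFP-tagged PTB and incubated 16 h at 37 C. Cells are then fixed, nuclei stained with Hoechst, and PNC-positive cells counted.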
# HPGD block = blocks human HPGD enzyme activity; P15428; purified HPGD, NADH fluorescence kinetic, PGE2 substrate; Potency, µM, without a hit: at the top dose activity change, negative = inhibition, actives largely listed as inhibitors; 150,000 tested, 4.3% active; further: potency means the concentration at half of the fitted maximal effect
#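 NADH formation kinetics: reaction with 30 uM PGE2 and 1 mM NAD+ (final), 20 nM enzyme, Tris-HCl pH 8 with Tween 20, after 15 min compound preincubation at room temperature. Fluorescence change, last versus first of five reads.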
# The depositor's hits bear a star; ? = inconclusive; . = no result given; [ ] = another dose, or the depositor's remark. Compounds with a hit are over-represented: about 10% of the library has one in this group of screens. Unless noted, the call rests on the fitted dose curve; in most records, active means well fitted inhibition curve with a large enough effect (not every such curve was filed as active); inconclusive means small, poorly fitted or top-dose-only effect, or another doubt; inactive means no such curve, though single readings can be large or run the other way. Unless noted, on the % scale 0 is the no-effect control and ±100 the full control effect.
SMILES,KinaseGlo FLuc,ALDH1A1 inh,LMNA splice mod,IMPase cell inh,PNC assembly inh,HPGD block
Cc1ccc(-c2csc3ncnc(-n4nc(C)cc4N)c23)cc1,5%,2µM*,?,6,7,-13%
CCCn1c(SCC(=O)Nc2sc(C)c(C)c2C#N)nnc1C(C)C,.,2.8µM*,-6%,-5,?,.
Cc1ccc(OCC(O)C(C)NC(C)C)c2c1CCC2 (stereo not given),-3%,-13%,?,.,.,-9%
O=C(/C=C/c1ccccc1)c1ccc(NC2=NCCCS2)cc1,9%,-7%,6%,.,?,14µM*
CC1=C(C#N)C(c2ccccc2)C2=C(N1)c1ccccc1C2=O (stereo not given),2%,13µM*,-2%,.,32,22µM*
COc1ccc(CNc2n[nH]c(-c3ccco3)n2)cc1OC,.,.,1%[46 µM],.,.,.
N#CC1=C(N)N(c2ccc(Cl)c(Cl)c2)C(=O)C1,3%,28µM*,-5%[46 µM],.,.,.
COc1cccc(N2C(=O)CSC23C(=O)N(CC(=O)NCc2ccc(C)cc2)c2ccccc23)c1 (stereo not given),.,.,-14%[46 µM],.,.,.
CC(NC(=O)CN1CCN(c2ncccn2)CC1)c1ccc(F)cc1 (stereo not given),0%,8%,-1%,2,?,2%
CC(=O)c1cnc2cc(C)nn2c1C,-1%,0%,6%,1,9,-9%
COc1ccccc1N1CCN(S(=O)(=O)c2ccc(F)c(C(=O)Nc3ccc(C)c(F)c3)c2)CC1,.,.,-5%[46 µM],.,.,.
CC1=c2c(oc3cc(O)c(Nc4c(C)cc(O)cc4O)c(C)c23)=CC(=O)C1=Nc1c(C)cc(O)cc1O,-18%[7.66 µM],22%[13.5 µM],.,.,.,-11%
COc1ccc(/C=C(\C#N)C(=O)N2CCOCC2)cc1Br,-3%,?,3%,2,34,16µM*
O=C(c1ccc(Oc2ccc([N+](=O)[O-])cc2Cl)cc1)N1CCCC1,2%,22µM*,.,.,.,.
O=C(CSc1ccccc1Cl)N1CCC(c2nc3ccccc3s2)CC1,1%,13µM*,?,5,-7,-4%
Cc1cc(NC(=O)CSc2nc3ccsc3c(=O)n2Cc2ccccn2)n[nH]1,-4%,-26%,-1%,2,-16,-14%
Cn1ncc2c(Nc3cccc(F)c3)ncnc21,.,.,-14%[46 µM],.,.,.
CN(C)CCCc1c2ccccc2nc2ccc(Cl)cc12,0%[7.66 µM],5%[13.5 µM],.,.,.,-8%
CC(C)=CC(=O)NCCc1ccccc1,?,?,4%,12,-5,20µM*
Cn1ncc(Cl)c1C(=O)Nc1ccncc1,-3%,-9%,-6%,0[0.0738 µM],?,3%
Cc1ccc(S(=O)(=O)c2ccc(Cl)cc2)cc1S(=O)(=O)NC(C)C(=O)O (stereo not given),-1%,14%,-10%,.,-90*,1%
CCOc1ccccc1CNC(=O)CN1C(=O)C2CCCCN2c2ccc(C(=O)N(C)C)cc21 (stereo not given),.,.,11%[46 µM],.,.,.
O=C1NC(c2cccc(Br)c2)=N/C1=C\c1ccco1,-5%,11µM*,-12%,.,10,?
COc1cccc(-n2c(SCC(=O)OC(C)C)nnc2-c2cccnc2)c1,0%,-6%,13%,3,?,22µM*
O=C(Nc1cc(S(=O)(=O)N2CCOCC2)ccc1N1CCCC1)c1cnccn1,.,1%,-11%,-7,16,.
SMILES,KinaseGlo FLuc,ALDH1A1 inh,LMNA splice mod,IMPase cell inh,PNC assembly inh,HPGD block
CCOc1ccc2nc(C)cc(Nc3ccccc3OCC)c2c1,.,.,.,6,.,.
COc1ccc(CC(=O)NC2CC(=O)N(c3ccc(C)c(C)c3)C2)cc1OC (stereo not given),.,.,6%[46 µM],.,.,.
O=C1S/C(=C/c2ccc(N3CCOCC3)o2)C(=O)N1Cc1c(F)cccc1Cl,-4%,0.13µM*,6%,2,-28,-19%
CCc1nc(NC(C)C)c2oc3ccccc3c2n1,1%,?,12%,12,-94*,-13%
O=C(Nc1ccc(O)cc1)c1cc(S(=O)(=O)N2CCCC2)ccc1Cl,.,4.5µM*,?,9,7,.
Cc1nn(S(=O)(=O)c2ccc(C(C)(C)C)cc2)c(C)c1S(=O)(=O)N1CCCCCC1,.,.,13%[46 µM],.,.,.
Cc1ccc(S(=O)(=O)Nc2ccc3c(c2)CCC3)cc1,1%,11µM*,?,3,-12,-18%
